According to the supplement of paper PMC10849652:
Targets with a hit are over-represented here; the source holds about 7,900 in all. About 0.6% of all pairs of compound and target were hits. Values without a mark were called inactive.

Experiments:
Experiment in all cases: log2 fold change, soluble protein after heating vs DMSO (PISA); higher = thermal stabilisation; K562 cells, 10 uM, 30 min; active = over 0.2 and 3.5 SD of the protein, either way, in both replicates (recomputed)
[1] = compound: CN1CCN(CCOc2cc(OC3CCOCC3)c3c(Nc4c(Cl)ccc5c4OCO5)ncnc3c2)CC1 [saracatinib]
Method in brief: (§1)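 K562 cells at 2×10^6 cells/mL were treated for 30 min with 10 μM compound, and aliquots were heated for 3 min over 48°C-58°C before pooling. Extraction used PBS with 0.5% NP-40 at 4°C, and soluble protein was the supernatant after 21,000xg for 90 min, measured by TMTpro 16plex LC-MS/MS with channel sums equalised. Thermal stability values, relative to control samples and from duplicates, are log2 fold changes.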

[2] = compound: CN1CCN(c2nc(C3=C(c4c[nH]c5ccccc45)C(=O)NC3=O)c3ccccc3n2)CC1 [sotrastaurin]
Method in brief: as §1

[3] = compound: CN1CC[C@H](c2c(O)cc(O)c3c(=O)cc(-c4ccccc4Cl)oc23)[C@H](O)C1 [alvocidib]
Method in brief: as §1

[4] = compound: CN1CCc2c(c3ccccc3n2Cc2ccc(C(=O)NO)cc2)C1 [Tubastatin A]
Method in brief: as §1

[5] = compound: CNC(=O)C1=CC=CC=C1NC2=NC(=NC=C2Cl)NC3=C(C=C(C=C3)N4CCOCC4)OC
Method in brief: as §1

[6] = compound: CNC(=O)c1ccc(Nc2ncc(C(F)(F)F)c(NCc3nccnc3N(C)S(C)(=O)=O)n2)cc1 [defactinib]
Method in brief: as §1

[7] = compound: CNCc1ccc(-c2[nH]c3cc(F)cc4c3c2CCNC4=O)cc1 [rucaparib]
Method in brief: as §1

[8] = compound: CNc1nc(-c2ccc3c(N)n[nH]c3c2)cc(N2C[C@@H](C(=O)NC3CCCCC3)CC[C@H]2C)n1
Method in brief: as §1

[9] = compound: COC(=O)N[C@@H](C)CNc1nccc(-c2cn(C(C)C)nc2-c2cc(Cl)cc(NS(C)(=O)=O)c2F)n1 [encorafenib]
Method in brief: as §1

[10] = compound: COC(=O)[C@H](CCSC)NC(=O)C1=C(C=C(C=C1)NC[C@H](CS)N)C2=CC=CC=C2
Method in brief: as §1

Chain of UniProt Q9NQW7 (Q9NQW7 whole entry, looked up): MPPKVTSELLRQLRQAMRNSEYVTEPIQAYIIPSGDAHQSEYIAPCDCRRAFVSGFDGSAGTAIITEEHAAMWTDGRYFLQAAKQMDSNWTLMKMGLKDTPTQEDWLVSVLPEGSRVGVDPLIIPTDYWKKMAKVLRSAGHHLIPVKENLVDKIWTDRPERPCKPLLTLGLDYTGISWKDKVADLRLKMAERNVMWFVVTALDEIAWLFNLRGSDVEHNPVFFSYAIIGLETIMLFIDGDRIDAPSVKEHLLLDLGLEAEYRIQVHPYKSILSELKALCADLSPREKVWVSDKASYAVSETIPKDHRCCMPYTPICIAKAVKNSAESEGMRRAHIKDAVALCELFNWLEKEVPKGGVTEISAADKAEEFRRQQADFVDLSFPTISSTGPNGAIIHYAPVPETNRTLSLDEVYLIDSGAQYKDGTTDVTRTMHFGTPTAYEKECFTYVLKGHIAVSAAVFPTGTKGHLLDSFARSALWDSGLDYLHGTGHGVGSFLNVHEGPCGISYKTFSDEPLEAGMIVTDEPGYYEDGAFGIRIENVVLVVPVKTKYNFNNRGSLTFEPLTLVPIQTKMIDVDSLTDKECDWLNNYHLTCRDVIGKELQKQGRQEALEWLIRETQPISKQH
Chain of UniProt Q8N2K1 (Q8N2K1 whole entry, looked up): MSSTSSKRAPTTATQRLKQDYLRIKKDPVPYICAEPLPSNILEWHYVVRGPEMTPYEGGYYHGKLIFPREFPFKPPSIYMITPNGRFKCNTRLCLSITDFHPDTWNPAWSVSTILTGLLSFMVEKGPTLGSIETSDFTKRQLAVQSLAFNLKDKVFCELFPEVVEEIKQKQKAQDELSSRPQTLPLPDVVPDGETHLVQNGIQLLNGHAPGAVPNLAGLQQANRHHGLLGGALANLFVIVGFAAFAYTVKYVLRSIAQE
Chain of UniProt Q9Y5L0 (Q9Y5L0 whole entry, looked up): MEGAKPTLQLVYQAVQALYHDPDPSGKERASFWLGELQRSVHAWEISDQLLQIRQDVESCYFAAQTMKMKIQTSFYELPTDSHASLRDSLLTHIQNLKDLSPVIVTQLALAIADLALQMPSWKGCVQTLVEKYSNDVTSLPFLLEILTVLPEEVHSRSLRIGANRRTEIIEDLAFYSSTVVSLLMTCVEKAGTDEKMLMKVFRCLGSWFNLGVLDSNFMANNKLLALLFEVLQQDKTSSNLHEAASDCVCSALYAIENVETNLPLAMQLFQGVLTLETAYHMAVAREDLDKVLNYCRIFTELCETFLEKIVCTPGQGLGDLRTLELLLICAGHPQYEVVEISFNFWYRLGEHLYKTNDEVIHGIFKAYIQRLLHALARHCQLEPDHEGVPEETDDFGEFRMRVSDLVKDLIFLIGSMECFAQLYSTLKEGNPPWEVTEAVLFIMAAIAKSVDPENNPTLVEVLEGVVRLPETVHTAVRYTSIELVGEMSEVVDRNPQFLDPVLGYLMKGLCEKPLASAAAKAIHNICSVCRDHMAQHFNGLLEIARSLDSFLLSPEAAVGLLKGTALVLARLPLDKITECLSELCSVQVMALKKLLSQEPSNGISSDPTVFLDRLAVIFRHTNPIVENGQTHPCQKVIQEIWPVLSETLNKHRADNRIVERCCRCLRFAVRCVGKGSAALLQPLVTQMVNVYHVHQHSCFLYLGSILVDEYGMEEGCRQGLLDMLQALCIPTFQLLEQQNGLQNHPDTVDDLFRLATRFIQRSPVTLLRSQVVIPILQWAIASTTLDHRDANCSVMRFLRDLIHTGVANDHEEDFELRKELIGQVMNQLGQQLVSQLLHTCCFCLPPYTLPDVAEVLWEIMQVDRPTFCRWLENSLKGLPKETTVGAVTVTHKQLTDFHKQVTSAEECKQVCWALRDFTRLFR
Chain of UniProt P61960 (P61960 whole entry, looked up): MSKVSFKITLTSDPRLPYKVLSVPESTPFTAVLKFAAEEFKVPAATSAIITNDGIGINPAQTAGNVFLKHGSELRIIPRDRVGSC
Chain of UniProt Q9Y6I4 (Q9Y6I4 whole entry, looked up): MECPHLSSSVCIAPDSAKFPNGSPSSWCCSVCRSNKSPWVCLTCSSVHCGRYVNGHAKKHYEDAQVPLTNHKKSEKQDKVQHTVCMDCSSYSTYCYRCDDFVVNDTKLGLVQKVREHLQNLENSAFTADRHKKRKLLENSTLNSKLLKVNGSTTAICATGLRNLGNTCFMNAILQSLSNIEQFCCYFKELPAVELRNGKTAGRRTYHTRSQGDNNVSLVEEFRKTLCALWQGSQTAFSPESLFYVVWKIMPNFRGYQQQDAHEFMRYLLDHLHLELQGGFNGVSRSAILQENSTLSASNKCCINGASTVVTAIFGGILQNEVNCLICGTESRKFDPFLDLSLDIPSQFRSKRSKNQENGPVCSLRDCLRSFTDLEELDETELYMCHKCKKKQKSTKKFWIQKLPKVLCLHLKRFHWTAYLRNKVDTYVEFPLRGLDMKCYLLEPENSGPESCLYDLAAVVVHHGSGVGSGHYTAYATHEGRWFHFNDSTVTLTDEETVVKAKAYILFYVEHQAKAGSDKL
Chain of UniProt P12956 (P12956 whole entry, looked up): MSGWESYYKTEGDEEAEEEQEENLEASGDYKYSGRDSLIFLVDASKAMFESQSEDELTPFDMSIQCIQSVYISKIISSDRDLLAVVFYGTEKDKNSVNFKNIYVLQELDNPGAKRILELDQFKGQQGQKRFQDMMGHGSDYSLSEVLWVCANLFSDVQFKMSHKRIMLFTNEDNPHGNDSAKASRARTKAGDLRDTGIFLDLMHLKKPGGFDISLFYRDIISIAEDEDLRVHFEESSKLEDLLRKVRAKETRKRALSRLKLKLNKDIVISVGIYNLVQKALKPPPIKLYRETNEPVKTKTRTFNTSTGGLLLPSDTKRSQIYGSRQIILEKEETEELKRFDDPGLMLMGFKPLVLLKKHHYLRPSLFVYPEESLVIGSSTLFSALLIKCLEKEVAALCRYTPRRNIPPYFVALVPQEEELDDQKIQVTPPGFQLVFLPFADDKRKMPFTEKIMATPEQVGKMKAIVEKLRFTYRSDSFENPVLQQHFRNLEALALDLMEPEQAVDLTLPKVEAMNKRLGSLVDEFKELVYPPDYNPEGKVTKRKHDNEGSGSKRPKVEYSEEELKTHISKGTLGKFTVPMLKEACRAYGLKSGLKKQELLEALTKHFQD
Chain of UniProt P0CG48 (P0CG48 whole entry, looked up): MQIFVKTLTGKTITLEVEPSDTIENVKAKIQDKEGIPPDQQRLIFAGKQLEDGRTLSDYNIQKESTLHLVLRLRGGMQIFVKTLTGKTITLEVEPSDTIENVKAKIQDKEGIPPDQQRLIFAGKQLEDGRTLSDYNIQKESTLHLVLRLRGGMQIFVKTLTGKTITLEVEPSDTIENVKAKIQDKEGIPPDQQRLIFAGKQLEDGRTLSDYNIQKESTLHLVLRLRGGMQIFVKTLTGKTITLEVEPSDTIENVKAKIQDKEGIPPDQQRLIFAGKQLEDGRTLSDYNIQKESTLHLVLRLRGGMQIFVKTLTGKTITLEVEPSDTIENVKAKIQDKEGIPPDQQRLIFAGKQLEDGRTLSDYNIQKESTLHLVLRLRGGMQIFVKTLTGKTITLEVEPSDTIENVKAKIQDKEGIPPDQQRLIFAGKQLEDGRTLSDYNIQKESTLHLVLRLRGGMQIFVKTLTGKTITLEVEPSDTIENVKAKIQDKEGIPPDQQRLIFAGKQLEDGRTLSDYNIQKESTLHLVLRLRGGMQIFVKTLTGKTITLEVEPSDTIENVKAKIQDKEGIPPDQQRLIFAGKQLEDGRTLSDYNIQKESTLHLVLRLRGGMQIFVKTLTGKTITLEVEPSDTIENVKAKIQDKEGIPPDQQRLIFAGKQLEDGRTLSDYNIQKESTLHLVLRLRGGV
Chain of UniProt Q9NP79 (Q9NP79 whole entry, looked up): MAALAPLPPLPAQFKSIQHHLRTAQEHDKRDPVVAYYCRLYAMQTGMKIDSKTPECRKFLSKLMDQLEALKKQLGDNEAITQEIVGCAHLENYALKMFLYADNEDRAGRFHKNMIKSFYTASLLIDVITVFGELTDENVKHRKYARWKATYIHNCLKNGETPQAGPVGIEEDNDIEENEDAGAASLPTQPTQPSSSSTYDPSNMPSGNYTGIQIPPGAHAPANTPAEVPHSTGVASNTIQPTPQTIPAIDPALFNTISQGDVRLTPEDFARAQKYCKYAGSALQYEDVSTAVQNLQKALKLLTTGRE
Chain of UniProt O94967 (O94967 whole entry, looked up): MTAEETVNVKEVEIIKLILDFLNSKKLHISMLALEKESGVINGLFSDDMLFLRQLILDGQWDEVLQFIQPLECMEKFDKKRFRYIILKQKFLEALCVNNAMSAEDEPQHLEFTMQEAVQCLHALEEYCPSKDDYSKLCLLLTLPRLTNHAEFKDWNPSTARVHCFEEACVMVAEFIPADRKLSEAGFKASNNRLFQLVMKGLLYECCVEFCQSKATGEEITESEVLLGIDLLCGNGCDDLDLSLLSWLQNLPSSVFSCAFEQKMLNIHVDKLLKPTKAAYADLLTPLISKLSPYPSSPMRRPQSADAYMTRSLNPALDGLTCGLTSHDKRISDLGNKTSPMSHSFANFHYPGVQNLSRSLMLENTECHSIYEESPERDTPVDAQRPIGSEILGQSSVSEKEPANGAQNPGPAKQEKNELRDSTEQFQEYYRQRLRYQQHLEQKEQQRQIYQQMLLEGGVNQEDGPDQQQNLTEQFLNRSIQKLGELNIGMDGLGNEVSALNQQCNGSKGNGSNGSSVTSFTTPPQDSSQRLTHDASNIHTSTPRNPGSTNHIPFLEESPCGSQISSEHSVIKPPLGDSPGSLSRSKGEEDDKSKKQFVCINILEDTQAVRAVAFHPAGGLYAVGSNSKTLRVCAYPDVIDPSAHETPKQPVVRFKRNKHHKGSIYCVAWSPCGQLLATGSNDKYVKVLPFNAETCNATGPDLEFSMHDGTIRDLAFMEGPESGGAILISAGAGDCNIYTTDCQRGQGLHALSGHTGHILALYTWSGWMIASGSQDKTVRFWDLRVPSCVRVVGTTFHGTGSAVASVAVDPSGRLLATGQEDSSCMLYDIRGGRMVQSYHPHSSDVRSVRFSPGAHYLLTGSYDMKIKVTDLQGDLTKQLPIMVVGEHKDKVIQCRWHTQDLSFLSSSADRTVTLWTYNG
Chain of UniProt Q9UDW1 (Q9UDW1 whole entry, looked up): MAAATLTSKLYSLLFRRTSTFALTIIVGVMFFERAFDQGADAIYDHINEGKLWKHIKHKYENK

Target | log2 fold change [1] | log2 fold change [2] | log2 fold change [3] | log2 fold change [4] | log2 fold change [5] | log2 fold change [6] | log2 fold change [7] | log2 fold change [8] | log2 fold change [9] | log2 fold change [10]
UGGT1 (UniProt Q9NYU2) | -0.006 | -0.034 | -0.037 | 0.022 | -0.005 | 0.019 | 0.009 | -0.033 | 0.017 | -0.002
TMEM9 (UniProt Q9P0T7) | 0.051 | -0.025 | -0.068 | 0.016 | 0.004 | -0.014 | 0.003 | 0.033 | 0.033 | 0.004
UBXN10 (UniProt Q96LJ8) | 0.111 | 0.122 | -0.021 | 0.036 | -0.152 | 0.254 | -0.05 | -0.049 | -0.074 | 0.014
WASHC5 (UniProt Q12768) | 0.007 | -0.02 | -0.042 | 0.047 | 0.062 | -0.032 | 0.045 | -0.009 | 0.033 | -0.033
TSG101 (UniProt Q99816) | -0.008 | -0.047 | -0.076 | 0 | 0.011 | -0.12 | -0.006 | -0.044 | -0.007 | -0.032
TNPO3 (UniProt Q9Y5L0) | 0.034 | -0.075 | -0.114 | -0.03 | -0.011 | -0.067 | 0 | -0.013 | 0.032 | -0.003
VTA1 (UniProt Q9NP79) | 0.028 | -0.022 | -0.081 | -0.046 | 0.045 | -0.029 | 0.011 | -0.011 | 0.023 | -0.033
TRIP10 (UniProt Q15642) | 0.036 | -0.014 | -0.011 | 0 | 0.027 | -0.029 | 0.006 | 0.046 | 0.038 | -0.005
WDR47 (UniProt O94967) | -0.019 | -0.008 | -0.002 | 0.039 | 0.035 | 0.052 | -0.071 | -0.041 | 0.045 | -0.087
VPS18 (UniProt Q9P253) | -0.034 | -0.156 | -0.118 | -0.052 | -0.003 | -0.068 | 0.099 | 0.029 | 0.031 | -0.076
UFM1 (UniProt P61960) | 0.028 | -0.004 | -0.262 | 0.097 | 0.026 | -0.066 | -0.119 | -0.013 | 0.029 | -0.031
WNK1 isoform 7 (UniProt Q9H4A3) | 0.022 | 0.003 | -0.007 | -0.005 | -0.047 | 0.003 | 0.013 | -0.035 | 0.012 | 0.006
XRCC6 (UniProt P12956) | -0.013 | -0.114 | -0.187 | 0.099 | -0.047 | -0.264 (active) | -0.007 | -0.015 | 0.048 | -0.041
VPS13B (UniProt Q7Z7G8) | 0.033 | 0.016 | -0.003 | 0.032 | -0.002 | 0.009 | -0.039 | -0.016 | 0.031 | -0.01
XPNPEP1 isoform 3 (UniProt Q9NQW7) | 0.002 | -0.005 | -0.076 | -0.125 | -0.027 | -0.07 | -0.033 | -0.012 | -0.008 | 0.352 (active)
TTC38 (UniProt Q5R3I4) | -0.045 | 0.086 | -0.132 | 0.578 (active) | -0.062 | -0.262 | 0.435 | 0.293 | -0.02 | -0.011

Target | log2 fold change [1] | log2 fold change [2] | log2 fold change [3] | log2 fold change [4] | log2 fold change [5] | log2 fold change [6] | log2 fold change [7] | log2 fold change [8] | log2 fold change [9] | log2 fold change [10]
USP3 (UniProt Q9Y6I4) | 0.16 | 0.074 | -0.288 | -0.181 | -0.118 | -0.205 | 0.042 | 0.155 | -0.008 | -0.092
UBE2J2 isoform 3 (UniProt Q8N2K1) | 0.07 | 0.044 | -0.226 | 0.091 | -0.114 | -0.061 | 0.081 | 0.055 | 0.014 | -0.053
TMEM128 (UniProt Q5BJH2) | 0.083 | 0.01 | -0.082 | -0.011 | -0.023 | -0.045 | 0.019 | -0.062 | -0.006 | -0.006
WDR11 (UniProt Q9BZH6) | -0.079 | 0.059 | 0.06 | -0.029 | -0.021 | 0.016 | -0.382 (active) | -0.052 | -0.034 | 0.017
VDAC1 (UniProt P21796) | 0.074 | 0.035 | 0.016 | -0.014 | 0.011 | 0.005 | -0.022 | -0.026 | -0.03 | 0.014
WDR7 (UniProt Q9Y4E6) | 0.024 | 0.041 | 0.04 | -0.047 | -0.114 | -0.3 | 0.128 | -0.015 | -0.174 | -0.373
UPF3B (UniProt Q9BZI7) | -0.099 | 0.002 | 0.423 | 0.114 | 0.045 | 0.413 | 0.286 | 0.035 | 0.108 | 0.007
VPS11 (UniProt Q9H270) | -0.003 | -0.08 | -0.061 | 0.004 | -0.018 | -0.066 | 0.082 | -0.021 | 0.023 | -0.01
UBC (UniProt P0CG48) | -0.106 | 0.042 | -0.049 | 0.252 | 0.002 | 0.031 | 0.053 | 0.017 | -0.124 | 0.005
WDR4 (UniProt P57081) | 0.008 | 0.071 | -0.068 | 0.018 | -0.022 | -0.027 | -0.079 | 0.024 | 0.041 | -0.033
TMEM189-UBE2V1 (UniProt I3L0A0) | 0.041 | 0.157 | 0.016 | -0.007 | -0.004 | -0.014 | -0.059 | -0.038 | 0 | 0.018
TXNL4B (UniProt Q9NX01) | -0.053 | 0.189 | -0.073 | 0.03 | 0.02 | -0.093 | 0.022 | -0.062 | -0.021 | -0.199
VARS2, A0A0G2JL52 | 0.007 | -0.019 | -0.005 | -0.026 | -0.019 | -0.005 | 0.02 | 0.012 | -0.004 | -0.041
TPP1 (UniProt O14773) | -0.008 | -0.005 | -0.005 | 0.005 | 0.007 | 0.049 | -0.013 | -0.013 | 0.018 | 0.011
UQCR10 (UniProt Q9UDW1) | 0.001 | 0.121 | -0.024 | -0.103 | 0.018 | 0.039 | -0.063 | 0.018 | 0.001 | -0.031
